High-throughput results as filed in PubChem BioAssay.
aSyn 5UTR act: Activators working through SNCA 5'UTR binding (MLPCN); alpha-synuclein 5'UTR reporter, activators screen; activity score, % (tested at 7.5 µM), hits read low; 300,000 compounds, 7.1% hits; in the data active = activity score below about -60%
The depositor's hits bear a star. A selection follows.

SMILES | aSyn 5UTR act
CCCCSc1nsc(NC(C)=O)n1 | -135*
COc1ccc(-n2c(C)cc(/C=C3\SC(=O)NC3=O)c2C)cc1 | -146*
CCOc1ccc(NC(=O)c2ccccc2OCC(=O)c2ccccc2)cc1 | -83*
N#CCC(=O)Nc1ccc(C(=O)OCC(=O)c2ccc3c(c2)OCO3)cc1 | -89*
O=C(Nc1ccc(S(=O)(=O)N2CCc3ccccc32)cc1)c1ccc2c(c1)OCO2 | -73*
O=C(N/N=C/c1ccc(Cl)cc1)Nc1ccccc1 | -170*
Cc1c(C(=O)Nc2ccc(Br)cc2)cnn1C | -112*
O=C(COC(=O)c1ccccc1[N+](=O)[O-])c1ccc2c(c1)OCO2 | -187*
C/C(=N/NC(=O)c1cnccn1)c1cccs1 | -65*
COc1ccc(-c2csc(NNC3=NCCCCC3)n2)cc1 | -63*
COC(=O)C(=Cc1ccc(OCc2ccc([N+](=O)[O-])cc2)c(OC)c1)C(=O)OC | -259*
COc1nc(NCc2ccco2)nc(NC2CCCCC2)n1 | -94*
COc1cc(OC)cc(C(=O)O/N=C(\N)c2ccccn2)c1 | -130*
O=c1c2ccccc2nnn1CSc1nnc2ccccn12 | -93*
Cc1cc(C)c(C#N)c(SCC(=O)Nc2ccccc2C(N)=O)n1 | -64*
CCCCN=C(C)c1c(O)c2ccccc2oc1=O | -159*
O=C(Nc1cccnc1)c1cc2cc(Br)ccc2o1 | -116*
Nc1ccccc1C(=O)Nc1ccc(Cl)cc1Cl | -120*
CS(=O)(=O)N(CC(=O)NCc1ccncc1)c1ccc(Cl)c(Cl)c1 | -89*
COc1ccc(-c2cc(C(=O)Nc3ccc(C)cc3)no2)cc1 | -71*
Cc1ccc(C)c(NC(=O)CSc2nccn2Cc2ccco2)c1 | -78*
COc1cc(/C=N/NC(=O)c2ccoc2C)ccc1O | -67*
O=C(c1ccc(-c2ccc([N+](=O)[O-])cc2Cl)o1)N1CCOCC1 | -135*
CCCc1ccc(OCC(=O)Nc2cc(S(=O)(=O)CC)ccc2O)cc1 | -171*
C/C(=N\NC(=O)c1n[nH]c2c1CCC2)c1cccs1 | 107
SMILES | aSyn 5UTR act
CCn1ncc(Br)c1C(=O)Nc1cc(C)cc(C)c1 | -71*
CCN(CC)S(=O)(=O)c1ccc(N2CCOCC2)c(NC(=O)c2cc([N+](=O)[O-])ccc2Cl)c1 | -164*
Cc1cc(C)c(C#N)c(SCC(=O)c2cccs2)n1 | -173*
Cc1nc(CNC(=O)c2cc(COc3c(F)cccc3F)on2)cs1 | 41
O=C(Nc1nccs1)C(=O)c1c[nH]c2ccccc12 | -165*
COc1ccc(Br)cc1CNC(=O)C1CCN(C(=O)N(C)C)CC1 | 78
COC(=O)c1c(-c2ccccc2)csc1NC1=NS(=O)(=O)c2ccccc21 | -121*
CCC(=O)c1ccc(OCc2ccc(C(=O)OC)cc2)cc1 | -73*
CNc1oc(-c2ccccc2)nc1C#N | -62*
CCCCNC(=O)Nc1nc2ccccc2s1 | -81*
CNC[C@H](CC1CCCCC1)NC[C@H](Cc1ccccc1)NCCC12CC3CC(CC(C3)C1)C2 | 125
O=C(N/N=C/C1CCCCC1)c1ccccn1 | -116*
Cc1ccc(N=C2NC(=O)S/C2=C\c2ccco2)cc1 | -63*
CN1c2ccsc2/C(=N/Nc2ccc(F)cc2)CS1(=O)=O | -187*
O=C(Nc1ccccn1)c1cc(-c2cccnc2)nc2ccc(Br)cc12 | 62
Brc1cccc(OCCSc2ncccn2)c1 | -69*
O=[N+]([O-])c1cccc2ccc(/C=C/c3ccc(C(F)(F)F)cc3)nc12 | -94*
COC(=O)N/N=C\c1ccccc1OC/C=C/c1ccccc1 | -123*
CC(=O)Nc1sc(N/N=C\c2ccccc2F)nc1-c1cccs1 | -184*
CN(C(=O)C1CCOC1)c1nnc(-c2ccccn2)s1 (centres undefined) | -67*
O=C(CCc1ccccc1)Nc1ccc2ccccc2n1 | -146*
COc1ccc(/C(N)=N/OC(=O)c2ccc3c(c2)OCO3)cc1 | -98*
COc1ccc(C(=O)O/N=C(\N)c2ccccc2)cc1OC | -180*
Cn1c(=O)c(C(=O)NCC2CCCO2)c(O)c2ccccc21 (centres undefined) | -67*
Cc1cccc(CC(=O)NCC2CCCCC2)c1 | -71*
SMILES | aSyn 5UTR act
C=CCNc1nc(N)c(C(=O)Nc2cc(C)on2)s1 | -111*
O=C(NCCCn1ccnc1)c1cc(-c2cccs2)on1 | -294*
CC1(C)Cc2nc3oc4c(=S)nc[nH]c4c3cc2CO1 | -64*
O=C(O)/C=C/c1ccc2ccccc2n1 | -64*
COc1ccc2cc(-c3cc(C(=O)OCC(=O)Nc4c(C)n(C)n(-c5ccccc5)c4=O)c4ccccc4n3)ccc2c1 | 52
CCOC(=O)c1ccc(NC(=O)C2C3CCC(C3)C2C(=O)O)cc1 (centres undefined) | -62*
COC(=O)c1ccc(/C=C/c2nc3ccccc3c(=O)[nH]2)cc1 | -136*
Cc1ccc(NC(=O)Nc2ccc3c(c2)nnn3C)cc1C | -66*
O=C(Nc1ccc(-c2nc3ccccc3s2)cc1)C1=COCCO1 | 94
COc1ccc(OC)c(/C=C/C(=O)NC2=NCCS2)c1 | -71*
Cc1ccc(C2=NN3C(=O)c4ccccc4C3C2)cc1 (centres undefined) | -170*
COc1cccc(/C=N/NC(=O)c2c(-c3ccccc3)noc2C)c1O | 58
COc1ccc(-c2cccc(C(=O)N3CCOCC3)c2)cc1 | -80*
COCCN(C(=O)c1ccccc1F)c1nnc(-c2ccc(OC)cc2)s1 | -73*
O=C(NN=C1CCN(Cc2ccccc2)CC1)c1ccccc1 | -88*
COc1cccc(-c2cn3nc(C)c(C)nc3n2)c1 | -70*
Cc1ccc(NC(=O)c2cnccn2)cc1 | -82*
CC1(C)CC(=O)c2sc(NC(=O)C(C)(C)C)nc2C1 | -184*
COc1ccc2c(c1)CC/C2=N\OC(=O)c1cccc(C)c1 | -230*
Cc1cc(C)cc(NC(=O)CSc2nnc(-c3ccccc3C)o2)c1 | -119*
COc1ccc(C(CNC(=O)c2sccc2C)N2CCOCC2)cc1 (centres undefined) | -70*
COc1ccccc1C(=O)NC(=O)Nc1cccc(Cl)c1 | -129*
CN(C)/N=C/c1ccc(OS(=O)(=O)c2ccccc2)cc1 | -157*
C/C(=C\C(=O)Nc1cc(C)on1)c1ccccc1 | -110*
Cc1ccc(-n2ncc(C(=O)Nc3cc(Cl)cc(Cl)c3)c2C2CCNCC2)cc1C | 93
SMILES | aSyn 5UTR act
C/[N+]([O-])=C/c1c(OCc2ccccc2)ccc2ccccc12 | -91*
COc1cccc(OC)c1OCCCOc1cccc2cccnc12 | -106*
O=C(c1ccc2oc(CCc3ccccc3)nc2c1)N1CC[C@H](O)C1 | -134*
Cc1c(C(=O)N/N=C/c2ccc(Cl)cc2)[nH]c2ccc(Cl)cc12 | -122*
Cc1ccc(NC(=O)/C=C/c2ccco2)nc1 | -63*
Cc1cc(C)c2c(N)c(C(=O)Nc3ccc([N+](=O)[O-])cc3)sc2n1 | -144*
c1ccc(CCNc2ncnc3sccc23)nc1 | -86*
O=C(N/N=C\c1c(O)ccc2ccccc12)c1cncc(Br)c1 | 62
CC1CCN(c2ccc(-c3cccs3)nn2)CC1 | 102
COc1cc2c(cc1NC(=O)c1cccc(F)c1)CCCC2 | -76*
CCc1ccc(NC(=S)NC(=O)CC(C)C)cc1 | -154*
CC(=O)c1ccc(NC(=O)CSc2nc(=O)cc(N)n2-c2ccccc2)cc1 | -143*
COC(=O)c1ccc(-c2ccc(/C=N/N3C(=O)C4C5C=CC(C6CC56)C4C3=O)o2)cc1 (centres undefined) | -100*
COC(=O)c1ccc(C)c(NS(=O)(=O)c2ccc(OC)cc2)c1 | 82
